Results filed as inconclusive are left out. Entries that show only a call come without a potency. The source made the active and inactive calls. Calls follow the shape of the dose curve; as a rule, active = well fitted inhibition curve with a large enough effect; inconclusive = small, poorly fitted or top-dose-only effect; inactive = flat fitted curve, though single readings scatter.

40 compounds from PubChem BioAssay (NCATS) can be followed below.
Potency is read from the fitted curve at half-maximal effect.

Tyrosine-protein phosphatase non-receptor type substrate 1 (Homo sapiens) + Leukocyte surface antigen CD47 (Homo sapiens), sequence (P78324 whole entry, looked up): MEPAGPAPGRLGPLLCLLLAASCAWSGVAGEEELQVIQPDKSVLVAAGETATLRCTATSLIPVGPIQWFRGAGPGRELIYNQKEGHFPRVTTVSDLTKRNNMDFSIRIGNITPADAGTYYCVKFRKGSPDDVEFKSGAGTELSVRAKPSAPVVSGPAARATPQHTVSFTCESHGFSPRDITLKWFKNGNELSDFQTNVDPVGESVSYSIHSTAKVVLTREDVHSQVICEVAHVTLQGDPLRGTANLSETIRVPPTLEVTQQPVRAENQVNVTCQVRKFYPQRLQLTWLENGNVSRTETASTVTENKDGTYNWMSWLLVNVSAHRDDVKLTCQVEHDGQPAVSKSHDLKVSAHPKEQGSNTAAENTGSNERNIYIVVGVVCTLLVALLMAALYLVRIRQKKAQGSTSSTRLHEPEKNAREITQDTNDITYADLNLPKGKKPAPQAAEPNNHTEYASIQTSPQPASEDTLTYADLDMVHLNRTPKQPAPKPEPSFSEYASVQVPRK
Tyrosine-protein phosphatase non-receptor type substrate 1 (Homo sapiens) + Leukocyte surface antigen CD47 (Homo sapiens), sequence (Q08722 whole entry, looked up): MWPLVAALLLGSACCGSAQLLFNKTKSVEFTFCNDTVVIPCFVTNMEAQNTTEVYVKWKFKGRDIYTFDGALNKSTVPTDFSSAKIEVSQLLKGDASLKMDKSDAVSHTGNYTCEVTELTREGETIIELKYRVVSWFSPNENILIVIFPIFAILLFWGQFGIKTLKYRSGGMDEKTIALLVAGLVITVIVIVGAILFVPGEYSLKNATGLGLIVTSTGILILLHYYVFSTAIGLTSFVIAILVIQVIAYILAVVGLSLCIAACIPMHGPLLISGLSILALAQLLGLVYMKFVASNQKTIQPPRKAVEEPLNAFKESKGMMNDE

The assay concerns the target Tyrosine-protein phosphatase non-receptor type substrate 1 (Homo sapiens) + Leukocyte surface antigen CD47 (Homo sapiens) (UniProt P78324+Q08722). The experiment in a line: CD47-SIRPalpha protein protein interaction - Alpha assay qHTS validation (AID 1347059).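 Also: bead proximity luminescence from CD47 binding SIRPalpha after compound preincubation with SIRPalpha.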 As to conditions: AlphaScreen CD47-His/biotin-SIRPalpha binding, LOPAC; series mostly up to 38.3 µM. The source says: SIRPalpha is a myeloid cell expressed immunomodulatory receptor that binds the tumor expressed immune checkpoint CD47. Therapeutic disruption of this interaction leads to immune-mediated tumor rejection. This assay was used to quantitate CD47-SIRPalpha binding biochemically and evaluate chemical libraries for novel CD47-SIRPalpha inhibitors. To recapitulate the biological interaction of CD47 and SIRPalpha, we designed expression constructs to produce their recombinant, soluble, extracellular interaction domains. CD47 was produced with an N-terminal 6His tag. SIRPalpha was produced with an N-terminal Avi-Tag for site-specific biotin incorporation. The CD47-SIRPalpha interaction was measured by AlphaScreen using affinity tag linked reagents (Ni-NTA acceptor bead and streptavidin donor bead). SIRPalpha without biotin incorporation was used as a positive control inhibitor.
PROTOCOL TABLE (as described by Miller, T. et al. 2019)
SEQUENCE No. (e.g., 1, 2, 3, etc.); […] (e.g., Cells, Incubation, Reagent, etc.); VALUE and DESCRIPTION.
1a. Reagent. 2 uL SIRPalpha-biotin (25 nM) added to respective wells in Assay buffer; white/solid bottom high base, med bind 1536-well plates (Greiner 789075)
1b. Reagent. 2 uL Assay buffer negative control for background fluorescence
2. Reagent. 23 nL library compounds (7-pt, 1:4 intraplate titration series) or DMSO control transferred by Pin Tool
3. Centrifuge. Centrifuge plate for 30 s at 1000 RPM
4. Incubation.#Incubate reagents at room temperature for 30 min, protected from light
5. Reagent. 2 uL CD47-His (12.5 nM) in Assay buffer
6. Centrifuge. Centrifuge plate for 30 s at 1000 RPM
7. Incubation.#Incubate reagents at room temperature for 30 min, protected from light
8. Reagent. 1 uL Ni-NTA beads (10 ug/mL) added to respective wells
9. Reagent. 1 uL SAV beads (10 ug/mL) added to respective wells
10. Centrifuge. Centrifuge plate for 30 s at 1000 RPM
11. Incubation. Incubate reagents at room temperature for 30 min, protected from light
12. Detector. Measure AlphaScree n on EnVision (1536A1 aperture)
Where possible, perform Donor bead dilution and addition away from direct sunlight or with bright overhead lights turned off (<100 lux, similar to hallway lighting). Lighting should still be bright enough to allow accurate pipetting.
1. Assay buffer composition.#Phosphate buffered saline (PBS; 10 mM Phosphate, 137 mM NaCl, and 2.7 mM KCl; pH 7.4), 0.05% IGEPAL CA-630
2. 23nL of […] library compounds (7 plates) or DMSO vehicle control transferred to 9 Greiner white/solid bottom high base, TC plates in 7 interplate 1:5 titrations (see Yasgar, A. et al. 2008) with Pintool. Two of the 9 plates are DMSO-only in compound field at beginning and end of compound library-treated plates.
12. Aperture = 1536 plate HTS AlphaScreen; plate-detector distance = 0; Total measurement time = 240; Ex. time = 80 ms (33%); Afterglow CT1 corr. factor = 0; Glow CT2 corr. factor = 0; Bleach CT3 corr. factor = 0; Ref. signal= 417733; Ref. AD gain = 2
Turning to `CNc1cc(NS(=O)(=O)c2ccc(N)cc2)nc(NC)n1`, the Potency entry was “inactive”.
In the case of `Cc1ccc([N+](=O)[O-])cc1S(=O)(=O)N(C)C` it was “inactive”; in that of `C[N+](C)(C)CC=O`, “inactive”.
In the case of `CCCCS(=N)(=O)CC[C@H](N)C(=O)O` (stereo not given in full) it was “inactive”; in that of `C=C1C(=O)O[C@@H]2[C@H]3O[C@]3(C)CCC=C(C)CC[C@@H]12`, “inactive”.
In the case of `NS(=O)(=O)c1cccc2c1c([N+](=O)[O-])cc1nc(O)c(O)nc12` it was “inactive”.
`Cc1cc(Cn2cnc3c2C[C@@H](C(=O)O)N(C(=O)C(c2ccccc2)c2ccccc2)C3)ccc1N`: the Potency entry was “inactive”.
In the case of `COC(=O)C(C)(N)Cc1ccc(O)cc1` (stereo not given) it was “inactive”.
In the case of `Nc1ncnc2c1ncn2C1CCCO1` (stereo not given) it was “inactive”; in that of `O=C(O)c1cc2cc(F)ccc2[nH]1`, “inactive”.
In the case of `O=C(O)C1CCCNC1` (stereo not given) it was “inactive”; in that of `CCCCCCCCCCC/C=C\C(C)(C)/C=C\CCCC(=O)O`, “inactive”; in that of `Brc1c(Br)c(Br)c2[nH]cnc2c1Br`, “inactive”.
For `Cc1ccccc1/C=C/C1=NCCN1`, the Potency result is “inactive”.
As for `O=C(O)C1CN(CCCP(=O)(O)O)CCN1` (stereo not given), the Potency result is “inactive”.
In the case of `Nc1ccc2c3c(cccc13)C(=O)NC2=O` it was “inactive”; in that of `CC(N)=NCCCC[C@@H](N)C(=O)O`, “inactive”.
Turning to `Cn1ccnc1`, the Potency entry was “inactive”.
In the case of `CC(C)C[C@H](NC(=O)[C@H](O)[C@H](N)Cc1ccccc1)C(=O)O` it was “inactive”.
In the case of `O=C(O)C1=CC(=C(c2ccc(O)c(C(=O)O)c2)c2ccc(O)c(C(=O)O)c2)C=CC1=O` it was 464 nM (active).
In the case of `CC(=O)O[C@H]1Cc2ccccc2N(C(N)=O)c2ccccc21` it was “inactive”; in that of `[N-]=[N+]=Nc1ccc(C(=O)CSC[C@H](NC(=O)CC[C@H](N)C(=O)O)C(=O)NCC(=O)O)cc1`, “inactive”; in that of `CCSC(=N)N`, “inactive”.
With `CCCn1c(=O)c2[nH]c(C3CCCC3)nc2n(CCC)c1=O`, the Potency result was “inactive”.
In the case of `COC(=O)C(N)Cc1ccc(Cl)cc1` (stereo not given) it was “inactive”.
In the case of `Nn1nnc2ccccc21` it was “inactive”.
In the case of `CC(N)(C(=O)O)c1ccc(C(=O)O)cc1` (stereo not given) it was “inactive”; in that of `CC(C)[C@@H]1CC[C@@H](C)C[C@@H]1P(=O)(c1ccccc1)c1ccccc1`, “inactive”; in that of `CN[C@H](CC(=O)O)C(=O)O`, “inactive”.
Take `N#C/C(=C\c1ccc(O)c(O)c1)C(=O)NCCc1ccccc1`: the Potency result was “inactive”.
In the case of `c1ccc(C(NCCNC(c2ccccc2)c2ccccc2)c2ccccc2)cc1` it was “inactive”.
Take `O=c1onc2n1-c1cc(Br)ccc1OC2`: the Potency result is “inactive”.
With `CSC(N)=NCCC[C@H](N)C(=O)O`, the Potency entry is “inactive”.
For `Cn1c(=O)c2[nH]c(-c3ccc(S(=O)(=O)O)cc3)nc2n(C)c1=O`, the Potency result is “inactive”.
Consider `O=C(O)/C=C/c1cnc[nH]1`, for which the Potency result is “inactive”.
In the case of `CCCn1c(=O)c(C)cn2nc(N)nc12` it was “inactive”.
In the case of `S=C(S)N1CCCC1` it was “inactive”.
In the case of `CN1CCCC1CCOC(C)(c1ccccc1)c1ccc(Cl)cc1` (stereo not given) it was “inactive”; in that of `O[Si](CCCN1CCCCC1)(c1ccc(F)cc1)C1CCCCC1` (stereo not given), “inactive”.
With `NCC(O)C1CCCCCCC1` (stereo not given), the Potency result was “inactive”.
